Measured values published in PubChem BioAssay.
Where “and” joins values, the source holds several entries; their conditions need not be identical. Identical values can stand only once. Some compounds were tested as several samples or in several runs, with calls that do not always agree. Calls of active or inactive are those of the source. Cut-off read from the data, not from the text of the source, unless noted: active = inhibition above about 25%; inactive = the rest.

Legend:
[1] = target: Nuclear receptor coactivator 3 (Homo sapiens) (UniProt Q9Y6Q9); assay: SRC3 coactivator transcriptional activity inhibitors, confirmation, cell-based, luminescence, quadruplicate (AID 588792;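 active = mean inhibition over 43.08%, the solvent-only control mean plus 3 SD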;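 note: 0% = DMSO treated cells and 100% = gossypol at 36 µM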); conditions: HEK293 GAL4-SRC3 luciferase reporter, at 3.6 µM, stronger effect = higher value
Nuclear receptor coactivator 3 (Homo sapiens), sequence (Q9Y6Q9 whole entry, looked up, the tested form may be a part): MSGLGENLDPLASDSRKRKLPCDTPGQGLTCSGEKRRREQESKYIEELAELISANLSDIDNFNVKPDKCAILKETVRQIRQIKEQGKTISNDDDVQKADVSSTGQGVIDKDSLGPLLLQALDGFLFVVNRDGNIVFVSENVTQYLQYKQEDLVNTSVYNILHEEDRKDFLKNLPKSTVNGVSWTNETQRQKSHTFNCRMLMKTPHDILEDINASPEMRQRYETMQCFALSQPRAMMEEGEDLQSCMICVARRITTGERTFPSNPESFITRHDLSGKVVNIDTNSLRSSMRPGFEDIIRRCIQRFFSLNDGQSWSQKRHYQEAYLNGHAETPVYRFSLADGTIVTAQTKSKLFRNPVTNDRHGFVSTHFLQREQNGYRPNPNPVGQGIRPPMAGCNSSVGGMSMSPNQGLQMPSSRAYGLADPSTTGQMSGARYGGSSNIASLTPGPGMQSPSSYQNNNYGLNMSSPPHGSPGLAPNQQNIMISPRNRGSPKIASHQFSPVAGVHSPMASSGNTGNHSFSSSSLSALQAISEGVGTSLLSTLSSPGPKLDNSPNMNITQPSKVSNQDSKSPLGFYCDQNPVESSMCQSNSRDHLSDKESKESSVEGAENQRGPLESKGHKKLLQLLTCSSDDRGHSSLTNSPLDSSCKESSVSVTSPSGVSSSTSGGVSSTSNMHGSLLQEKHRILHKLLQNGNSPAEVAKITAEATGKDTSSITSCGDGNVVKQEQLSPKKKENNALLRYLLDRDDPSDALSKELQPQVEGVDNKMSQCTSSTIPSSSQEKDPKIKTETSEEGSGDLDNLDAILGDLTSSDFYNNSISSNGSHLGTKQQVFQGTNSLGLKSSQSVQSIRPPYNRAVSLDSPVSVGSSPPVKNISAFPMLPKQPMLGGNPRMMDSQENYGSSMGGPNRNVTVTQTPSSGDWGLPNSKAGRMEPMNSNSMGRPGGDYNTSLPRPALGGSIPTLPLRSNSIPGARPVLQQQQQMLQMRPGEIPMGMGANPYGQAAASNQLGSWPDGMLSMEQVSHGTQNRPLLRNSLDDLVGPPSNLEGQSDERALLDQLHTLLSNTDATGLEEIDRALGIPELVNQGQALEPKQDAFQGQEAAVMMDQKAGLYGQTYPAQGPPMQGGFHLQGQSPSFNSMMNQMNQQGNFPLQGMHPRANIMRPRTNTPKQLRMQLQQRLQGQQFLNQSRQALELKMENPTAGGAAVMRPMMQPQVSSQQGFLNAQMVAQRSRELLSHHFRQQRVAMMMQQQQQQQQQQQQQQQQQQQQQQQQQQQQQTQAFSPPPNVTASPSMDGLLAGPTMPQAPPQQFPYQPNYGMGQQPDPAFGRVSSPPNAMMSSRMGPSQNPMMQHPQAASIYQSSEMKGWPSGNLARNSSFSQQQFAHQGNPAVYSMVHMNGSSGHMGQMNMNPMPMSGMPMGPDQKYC

[2] = system: transactivating tegument protein VP16 (Human herpesvirus 1), Gal4-VP16 luciferase reporter; assay: VP16 transactivation inhibitors, counter-screen for SRC3 inhibitor project, cell-based, luminescence, high throughput (AID 588794; in the data active = inhibition above about 30%); conditions: mammalian cells, VP16-driven luciferase reporter luminescence; at 3.6 µM; stronger effect = higher value
[3] = target: Nuclear receptor coactivator 1 (Homo sapiens) (UniProt Q15788); assay: SRC1 coactivator transcriptional activity inhibitors, confirmation, cell-based, luminescence, quadruplicate (AID 588820;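 active = mean inhibition above 46.68%, the untreated control wells mean plus 3 SD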;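 note: 0% = DMSO wells and 100% = gossypol 36 µM treated wells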); conditions: HEK293 GAL4-SRC1 luciferase reporter, at 3.6 µM, stronger effect = higher value
Nuclear receptor coactivator 1 (Homo sapiens), sequence (Q15788 whole entry, looked up, the tested form may be a part): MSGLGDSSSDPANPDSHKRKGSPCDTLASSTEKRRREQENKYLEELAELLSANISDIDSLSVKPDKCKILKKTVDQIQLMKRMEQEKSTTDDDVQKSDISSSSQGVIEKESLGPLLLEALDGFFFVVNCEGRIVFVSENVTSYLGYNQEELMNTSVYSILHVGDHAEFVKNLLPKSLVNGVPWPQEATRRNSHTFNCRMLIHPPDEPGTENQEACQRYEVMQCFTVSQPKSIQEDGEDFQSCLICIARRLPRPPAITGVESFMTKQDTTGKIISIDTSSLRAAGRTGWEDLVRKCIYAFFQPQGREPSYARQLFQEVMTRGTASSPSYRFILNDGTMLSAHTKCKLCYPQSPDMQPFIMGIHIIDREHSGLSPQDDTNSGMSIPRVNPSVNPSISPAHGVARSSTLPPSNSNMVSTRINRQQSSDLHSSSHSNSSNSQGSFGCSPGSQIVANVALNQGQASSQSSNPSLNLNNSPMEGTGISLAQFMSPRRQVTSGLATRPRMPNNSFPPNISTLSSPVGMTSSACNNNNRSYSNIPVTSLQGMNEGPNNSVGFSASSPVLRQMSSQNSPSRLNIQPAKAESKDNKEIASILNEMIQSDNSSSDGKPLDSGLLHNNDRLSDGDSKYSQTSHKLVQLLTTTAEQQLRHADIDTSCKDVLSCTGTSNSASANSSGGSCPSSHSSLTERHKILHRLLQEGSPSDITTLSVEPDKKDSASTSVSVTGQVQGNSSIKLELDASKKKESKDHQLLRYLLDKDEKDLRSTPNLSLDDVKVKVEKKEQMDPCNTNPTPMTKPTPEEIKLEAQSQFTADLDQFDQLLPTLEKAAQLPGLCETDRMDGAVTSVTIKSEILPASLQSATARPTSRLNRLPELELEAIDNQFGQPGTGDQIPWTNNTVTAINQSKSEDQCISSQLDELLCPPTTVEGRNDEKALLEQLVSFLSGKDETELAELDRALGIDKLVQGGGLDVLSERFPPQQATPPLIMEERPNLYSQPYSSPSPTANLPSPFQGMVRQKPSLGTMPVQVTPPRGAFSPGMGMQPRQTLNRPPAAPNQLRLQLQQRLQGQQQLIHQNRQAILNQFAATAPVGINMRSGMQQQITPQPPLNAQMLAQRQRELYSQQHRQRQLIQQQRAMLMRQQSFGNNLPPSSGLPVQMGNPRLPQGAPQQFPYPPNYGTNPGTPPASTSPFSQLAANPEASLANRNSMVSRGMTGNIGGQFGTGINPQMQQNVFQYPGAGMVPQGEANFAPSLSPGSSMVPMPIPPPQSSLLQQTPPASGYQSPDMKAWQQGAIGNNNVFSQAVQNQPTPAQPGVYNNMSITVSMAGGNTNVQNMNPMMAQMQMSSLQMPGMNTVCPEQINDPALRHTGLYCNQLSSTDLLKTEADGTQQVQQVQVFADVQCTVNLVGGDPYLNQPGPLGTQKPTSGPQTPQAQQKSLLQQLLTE

[4] = VP16 transactivation inhibitors, counter-screen for SRC1 inhibitor project, cell-based, luminescence, high throughput (AID 588824); conditions: cell-based VP16 transactivation luciferase luminescence; at 3.6 µM; stronger effect = higher value
[5] = StAR promoter reporter inhibitors, counter-screen for LRH-1 inverse agonist project, cell-based, luminescence, high throughput (AID 651611; in the data active = inhibition above about 28%); conditions: StAR promoter luciferase reporter counterscreen, at 3.6 µM, stronger effect = higher value
[6] = target: Nuclear receptor subfamily 5 group A member 2 (Homo sapiens) (UniProt O00482); assay: LRH-1 (NR5A2) inverse agonists, retest, confirmation, cell-based, luminescence (AID 651613; in the data active = inhibition above about 42%;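 note: HEK293T cells co-transfected with LRH-1 and StAR promoter luciferase reporter; 0% = vehicle wells and 100% = parental cells lacking receptor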); conditions: cell-based LRH-1 luciferase reporter, inverse agonism; at 3.6 µM; stronger effect = higher value
Nuclear receptor subfamily 5 group A member 2 (Homo sapiens), sequence (O00482 whole entry, looked up): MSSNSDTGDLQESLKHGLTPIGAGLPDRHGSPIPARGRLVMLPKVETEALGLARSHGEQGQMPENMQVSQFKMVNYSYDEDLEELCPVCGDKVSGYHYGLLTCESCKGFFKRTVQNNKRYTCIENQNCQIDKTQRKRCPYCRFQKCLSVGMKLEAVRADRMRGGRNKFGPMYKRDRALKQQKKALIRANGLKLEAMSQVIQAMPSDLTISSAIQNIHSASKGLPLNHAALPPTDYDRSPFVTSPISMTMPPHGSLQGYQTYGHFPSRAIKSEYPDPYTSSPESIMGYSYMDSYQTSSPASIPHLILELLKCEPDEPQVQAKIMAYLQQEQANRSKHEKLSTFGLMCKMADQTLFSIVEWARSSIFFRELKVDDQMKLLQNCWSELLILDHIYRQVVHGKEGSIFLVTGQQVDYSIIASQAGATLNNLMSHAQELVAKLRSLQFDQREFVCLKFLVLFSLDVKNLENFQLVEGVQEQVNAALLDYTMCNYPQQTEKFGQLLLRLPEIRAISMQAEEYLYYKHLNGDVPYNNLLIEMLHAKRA

[7] = target: Steroidogenic factor 1 (Homo sapiens) (UniProt Q13285); assay: SF1 (NR5A1) inverse agonists, counter-screen for LRH-1 inverse agonist project, cell-based, luminescence, high throughput (AID 651614; in the data active = inhibition above about 44%;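 note: cells cotransfected with StAR promoter reporter and SF1 expression vector; 0% = vehicle on cells with receptor and 100% = vehicle on cells lacking receptor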); conditions: cell-based SF1 luciferase reporter, at 3.6 µM, stronger effect = higher value
Steroidogenic factor 1 (Homo sapiens), sequence (Q13285 whole entry, looked up, the tested form may be a part): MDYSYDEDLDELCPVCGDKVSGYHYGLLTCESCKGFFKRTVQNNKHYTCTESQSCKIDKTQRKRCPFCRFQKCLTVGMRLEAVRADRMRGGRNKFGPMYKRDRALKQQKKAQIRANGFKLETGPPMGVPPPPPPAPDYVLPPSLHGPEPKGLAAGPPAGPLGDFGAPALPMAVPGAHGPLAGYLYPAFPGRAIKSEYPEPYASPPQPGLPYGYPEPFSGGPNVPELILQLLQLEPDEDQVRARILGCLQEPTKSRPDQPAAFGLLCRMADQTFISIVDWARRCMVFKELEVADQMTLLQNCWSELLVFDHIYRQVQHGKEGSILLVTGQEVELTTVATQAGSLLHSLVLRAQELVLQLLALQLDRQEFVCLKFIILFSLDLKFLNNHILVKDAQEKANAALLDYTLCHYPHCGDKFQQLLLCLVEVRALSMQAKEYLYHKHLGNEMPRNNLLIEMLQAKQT

[8] = VP16 transactivation reporter inhibitors, counter-screen for LRH-1 inverse agonist project, cell-based, luminescence, high throughput (AID 651615; in the data active = inhibition above about 33%); conditions: Gal4-VP16 luciferase reporter cells, at 3.6 µM, stronger effect = higher value

Measured: inhibition

CC[n+]1ccc(/C=C/c2c[nH]c3ccccc23)cc1
inactive: [1] 8.39% | [2] 22.7% | [3] -16.8% | [5] 18%
active: [4] 25.5% | [6] 65% | [7] 55.9% | [8] 60.8%

CC(C)CC(=NNC(=O)c1ccncc1)c1cc(Cl)ccc1O
active: [1] 80.1% | [2] 72.5% | [3] 65.2% | [4] 78.7% | [5] 88.6% | [6] 101% | [7] 92.5% | [8] 85.7%

CC1(C)CC(N2CCCC2)=CC(=[N+]2CCCCCC2)C1
active: [2] 49.5% | [4] 52.1% | [6] 95% | [7] 61.3% | [8] 60.9%
inactive: [1] 23% | [3] -16.2% | [5] 0.24%

CC(=NNC(=S)Nc1cccc(Cl)c1)c1ccccn1
inactive: [3] 44.7%
active: [1] 71% | [2] 66.5% | [4] 65.1% | [5] 76.5% | [6] 90.8% | [7] 91.1% | [8] 75.7%

N=c1c2c(n(Cc3ccc(F)cc3)c3c1CCC3)CCCC2
inactive: [1] 27.9% | [3] 13.6%
active: [2] 61.5% | [4] 48% | [5] 41.4% | [6] 101% | [7] 70.9% | [8] 61.2%

NC(=S)NN=Cc1nccc2ccccc12
active: [1] 80% | [3] 58.1% | [5] 74.9% | [6] 89.8% | [7] 79%
inactive: [2] 26.7% | [4] 20.9% | [8] 20.6%

COc1ccc(-[n+]2c(C)cc(/C=C3\Sc4ccccc4N3C)cc2C)cc1
active: [1] 74.4% | [2] 83.5% | [3] 47.5% | [4] 78.8% | [5] 74.5% | [6] 106% | [7] 90% | [8] 87.4%

CN(C)c1ccc(C=c2c3ccccc3n3c2cc(-c2ccccc2)[n+]3C)cc1
active: [1] 65.7% | [2] 84.2% | [3] 56.7% | [4] 88.2% | [5] 74% | [6] 109% | [7] 94.8% | [8] 93.5%

CCC1(OC(=O)CN(C)C)C(=O)OCc2c1cc1n(c2=O)Cc2cc3c(N)cccc3nc2-1 (stereo not drawn)
active: [1] 89.8% | [2] 65.3% | [3] 62.3% | [4] 54.6% | [5] 83.5% | [6] 103% | [7] 90.5% | [8] 68.1%

Nc1nc(N)c2c(ccc3c2ccn3Cc2cccc([N+](=O)[O-])c2)n1
active: [1] 76.1% | [2] 42.6% | [3] 71.1% | [4] 40.8% | [5] 72.6% | [6] 65.6% | [7] 67.4% | [8] 43.3%

COc1ccccc1-n1c(-c2ccccc2)c[n+]2c1CCc1ccccc1-2
47.9% (active) and 39.9% (inactive): [1]
active: [2] 72.8% and 57.1% | [4] 73.8% and 53.7% | [5] 58.2% and 36.6% | [6] 96.8% and 84.2% | [7] 84.2% and 76% | [8] 83.9% and 70.9%
inactive: [3] 39.1% and 29.1%

CCN(CC)CCCNc1nc2ccccc2c2[nH]c3ccc(OC)cc3c12
inactive: [1] -19.2% | [3] -3.04%
active: [2] 49% | [4] 48.8% | [5] 30.1% | [6] 44.4% | [7] 60.5% | [8] 71.7%

CN1OC[C@@H]2CN[C@H](c3ccc(-c4cc5ccccc5o4)cc3)C[C@@H]21
active: [1] 83.3% | [2] 76.8% | [3] 68.6% | [4] 68.7% | [5] 78.3% | [6] 62.2% | [7] 79.8% | [8] 65.2%

N=c1c2c(n(Cc3ccc(Cl)c(Cl)c3)c3c1CCC3)CCCC2
active: [1] 44.7% | [2] 74.8% | [3] 62.8% | [4] 74.8% | [5] 61.2% | [6] 109% | [7] 84.6% | [8] 90.7%

Cc1nc(N)nc(N)c1/C=C/C(C)(C)c1ccc(Cl)cc1
active: [1] 70% | [2] 29.5% | [3] 62.2% | [4] 28.5% | [5] 78.5% | [6] 62.7% | [7] 56.5%
inactive: [8] 28.6%

CCC1(O)C(=O)OCc2c1cc1n(c2=O)Cc2cc3c(N)cccc3nc2-1 (stereo not drawn)
active: [1] 89.6% | [2] 77.9% | [3] 54.4% | [4] 71.3% | [5] 83.6% | [6] 104% | [7] 92.1% | [8] 79.6%
